# Test results taken from ChEMBL document CHEMBL4513216, “Probing the Open Global Health Chemical Diversity Library for Multistage-Active Starting Points for Next-Generation Antimalarials” (ACS Infect Dis, 2020).
# In all, about 69,000 compounds went through this assay and about 8,600 (12%) showed an effect of 50% or more. Shown is part of a subset that was picked to be rich in strong results.
# Tested on: Plasmodium berghei
# Assay: Screen against P. berghei liver stage (PbLuc), transformed with Luciferase, at 10uM
# Type: functional, HepG2
# Details: tested at 10 uM
row,SMILES,INHIBITION [%]
1,NCc1cnc(Nc2ccccc2)nc1,23.1
2,CN1CCN(C2CCN(C(C(N)=O)c3ccccc3)CC2)C1=O (stereo not drawn),20.9
3,CN1CCN(Cc2cn3c(n2)CN(Cc2cccnc2)CC3)CC1,30.7
4,O=C(NCC(O)Cc1ccccc1)c1ccc2[nH]c(=O)[nH]c2c1 (stereo not drawn),43.9
5,CN(C)CCN1C(=O)CCC12CCCN(C(=O)N(C)C)CC2 (stereo not drawn),9.97
6,CN1CCC(N2CC[C@@H]3[C@@H](CCC(=O)N3CCC3=CCCCC3)C2)CC1,33.9
7,COc1cccc(C2CN(CCc3ccncc3)CCO2)c1 (stereo not drawn),10.5
8,COc1ccc(Cl)cc1CN(C)CC(=O)Nc1ccnn1C(C)C1CC1 (stereo not drawn),-75.4
9,CSc1ccc(C(=O)C2CCCN(C(=O)CCn3cncn3)C2)cc1 (stereo not drawn),22.2
10,O=C(CS(=O)(=O)C1CCCC1)NC1CCc2nccn2C1 (stereo not drawn),19.2
11,CC(C)CNC(=O)c1nnsc1-c1ccccc1,2.69
12,Cc1cc(C)nc(-n2nc(C)c3c2NC(=O)CSC3c2cnn(C)c2)n1 (stereo not drawn),88.8
13,Cc1n[nH]c(C)c1NC(=O)CN1CCc2c(nc(C(C)C)n2C)C1,-2.48
14,CC(=O)N1CCC2(CC1)c1ncc(-c3ccc(F)cc3)n1CCN2C,39.4
15,CC(=O)N1Cc2ccccc2CC2(CCCCN2C)C1 (stereo not drawn),42.4
16,Cn1ccnc1CN1CCC2(CC1)COCCN(S(C)(=O)=O)C2,36.5
17,Cc1ccnc(N2CCC(OCCN3CCCCC3)C2)n1 (stereo not drawn),48.9
18,c1cncc(CN2CCC3(CCCN(c4nncs4)C3)C2)c1 (stereo not drawn),-11.6
19,CN1CCCC2(CCN(C(=O)Cn3ncc4ccccc4c3=O)C2)C1=O (stereo not drawn),21.2
20,COc1c(CNCC(O)c2cccc(F)c2)c(C)nn1C (stereo not drawn),-47.6
21,Cn1cc(C(=O)NCc2cn3c(n2)CN(Cc2ccncc2)CC3)cn1,-4.88
22,Cc1nc(C)n(CC2CN(CC(=O)Nc3ccncc3)CCO2)n1 (stereo not drawn),64.1
23,CC(CN1CCCC1=O)NC(=O)c1cc(=O)[nH]c2ccc(Cl)cc12 (stereo not drawn),35.4
24,N#CC(NC(=O)CCCOc1cccnc1)c1ccccc1Cl (stereo not drawn),40.9
25,O=C(c1ccc[nH]1)N1CCC2(CCCN2Cc2cccnc2)CC1,4.02
26,O=C(c1ccc(C2CCCO2)s1)N1Cc2ccccc2C1 (stereo not drawn),-44.8

row,SMILES,INHIBITION [%]
1,CC(C)NS(=O)(=O)c1cc(C(=O)O)cc(-c2ccccc2C#N)c1,53.8
2,COc1ccc(C(=O)N2CCCCC2c2nccs2)c(OC)c1 (stereo not drawn),7.12
3,O=C(c1cccs1)N1CCC2(CC1)CN(c1ccsc1)C(=O)CO2,22.9
4,CCCNC(=O)c1nc2c(o1)CN(C(C)=O)C2,-0.388
5,Cc1cc(CN(C)C2CCN(c3cccc(-c4cscn4)c3)CC2)on1,44.8
6,Cn1ccc2c(ccn2CC(=O)Nc2ccc(Br)cc2)c1=O,63.5
7,Cc1occc1C(=O)N1CCOCC2(CCN(Cc3nccs3)C2)C1 (stereo not drawn),18.5
8,CCCN(CCOC)c1nc(C)nc2sccc12,53.9
9,CCC[C@H]1CN(S(=O)(=O)c2c(C)noc2C)C[C@@H]1N,-28.9
10,Cc1occc1C(=O)NCC(=O)NCCCOc1ccc(F)cc1,54.5
11,Cc1nn(C)c2cn(C(C)C(=O)NCc3cccc(F)c3)nc12 (stereo not drawn),58.2
12,COc1cccc(C(=O)NCC(c2cccn2C)N2CCCC2)c1OC (stereo not drawn),75.6
13,O=C1NC2(CCCN(C(=O)CCn3cccn3)C2)Oc2ccccc21 (stereo not drawn),10.385
14,O=C(NCc1cccs1)[C@@H]1CC[C@@H]2[C@@H](CCN2C2CCOCC2)O1,27.6
15,Cc1nn(C)c2c(N3CCN(C)CC3)nc(C3CC3)nc12,21.5
16,CN(Cc1ccc(F)cc1)CC1(O)CCCN(CC(C)(C)C)C1=O (stereo not drawn),28.5
17,Cc1c(C2SCC(=O)Nc3c2c(O)nn3C(C)C)cnn1C (stereo not drawn),13.1
18,CC(c1cccnc1)N(C)Cc1cc(O)c2cc(F)ccc2n1 (stereo not drawn),66.8
19,O=C(c1cc(-n2cccn2)ccc1Cl)N1CCCC(N2CCCC2)C1 (stereo not drawn),14.6
20,O=C1N(CC2CCCCC2)CCCC1(O)CN1CCc2[nH]ncc2C1 (stereo not drawn),68.8
21,CCN(C)C(=O)c1ccc(N(C)Cc2cc(-c3ccncc3)no2)nc1,5.17
22,O=C1CO[C@H]2CN(C3CCOCC3)C[C@H]2N1Cc1ccncc1,22.2
23,Cc1cc(NCCNc2ccc(C#N)cn2)nc(C)n1,-14.1
24,COc1cccc(C(=O)N2CCc3c(nc(N)[nH]c3=O)C2)c1OC,-6.91
25,Cc1noc(C2CCCCN2C(=O)NC2CCCC2)n1 (stereo not drawn),-43.4
26,COCC(=O)N1CCC2(CC1)C(=O)N(Cc1cccnc1)CCN2C,43.2

row,SMILES,INHIBITION [%]
1,Cc1ccc(N2CCCC(NCc3ccc4c(c3)CCO4)C2)nn1 (stereo not drawn),7.12
2,Cc1nc(CCNC(=O)c2cc(C(C)C)nn2C)sc1C,81
3,CN(C)c1ccc(CNCc2cnc(N3CCOCC3)nc2)cn1,12.6
4,FC(F)(F)c1ccccc1CCC1CCCN(Cc2cscn2)C1 (stereo not drawn),76.7
5,CCS(=O)(=O)N1CCN(CCn2cccn2)c2nc(C)ccc2C1,26.3
6,O=C(CCC1CCCN(C(=O)CCc2ccc(F)c(F)c2)C1)NC1CC1 (stereo not drawn),75.4
7,O=C(CCn1cccn1)N1CCC(c2nnc(-c3ccccn3)o2)CC1,44.9
8,CCN(CC)[C@@H]1CN(Cc2nccn2C)[C@@H]2CCCO[C@H]12,20.1
9,O=C(CC(F)(F)F)N1C[C@H]2CC[C@@H](C1)N(Cc1ccccc1)C2=O,26.9
10,CCC(=O)Nc1ccc(C(C)Nc2nc3c(cnn3C)c(=O)[nH]2)cc1 (stereo not drawn),28.7
11,O=C(NCCCN1CCOCC1)c1ccn(COc2ccc(Br)cc2)n1,47.4
12,CC(C)NC(=O)N1CCN(CC2CC2)CC2(CNC(=O)C2)C1 (stereo not drawn),69.6
13,CC(=O)N1CCC2(CC1)CN(C)C(=O)C[C@H]2C(F)(F)F,2.79
14,CCc1nc(CN2CCCN(C(=O)c3ccnc(C)n3)CC2)cs1,25.5
15,Cc1c(C(=O)N2CCSCC2)sc2nc(C(F)(F)F)ccc12,14.9
16,CC(=O)Cn1nc(-c2ccccc2F)ccc1=O,64.2
17,CCn1nc(C)c2ncnc(NCCN3CCOCC3)c21,21.7
18,CCOCC1CC2(CCN(C(=O)c3ccc4ccccc4n3)CC2)CO1 (stereo not drawn),-33.9
19,CCCN1CCN(C(=O)c2cncnc2C)[C@H]2CS(=O)(=O)C[C@H]21,51.2
20,CCN(CCO)C(=O)C1CCC(=O)N(CCc2cccc(F)c2)C1 (stereo not drawn),43.7
21,CN1CCCC1c1ccnc(-c2ccccc2)n1 (stereo not drawn),-24.4
22,COc1cc2c(nn1)CCN(Cc1noc(CC(C)C)n1)C2,17.4
23,CCc1n[nH]c(=O)c(C(=O)N2CCSC(C)(C)C2)c1CC,18.7
24,CCn1cc(CN2CCN(Cc3cc(C)cc(C)c3)C(=O)C2)cc1C#N,-17.8
25,CC(C)c1ncncc1C(=O)N1CCN(Cc2ccccn2)CC1,5.9
26,CN1CCC(N(Cc2ccco2)S(=O)(=O)c2ccc(Br)cc2Cl)CC1,61.2
